Measurements taken from PubChem BioAssay AID1159580 (chemical genetic matrix, 2015).
Values joined by “and” are separate entries in the source; they are usually repeats but may differ in a detail not shown here. Identical values can stand only once. The campaign covered roughly 5,500 compounds. About 2,000 (36%) were called active. About 18% were inconclusive and are not listed. Rule as the data show it: active = normalized growth mostly below about 0.91 (no sharp cut-off); inconclusive = no clear call, values can overlap the other calls; inactive = mostly above about 0.92. The list shows a part of the results.

Assay: chemical genetic growth profiling, strain panel (AID 1159580);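 also: tested at 20 µM; growth read once vehicle control cultures reached saturation at 30 °C; 1 = growth at the plate median or of vehicle wells; lower values mean less growth of the strain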
Conditions: S. cerevisiae deletion strains, growth OD

Measured: normalized growth

CCCC(CCC)C(=O)O
inactive: locus YAL013W, strain DEP1, hits give low values 0.993 and 0.977 | locus YAL021C, strain ccr4, hits give low values 1 | locus YAL026C, strain drs2, hits give low values 1 | locus YAL030W, strain snc1, hits give low values 1.01 | locus YAL040C, strain CLN3, hits give low values 0.959 | locus YBL061C, strain skt5, hits give low values 1 | locus YBR009C, strain hhf1, hits give low values 1 | locus YBR021W, strain FUR4, hits give low values 0.953 | locus YBR023C, strain chs3, hits give low values 1.01 | locus YBR171W, strain sec66, hits give low values 1.01 | locus YBR229C, strain ROT2, hits give low values 0.992 | locus YBR231C, strain swc5, hits give low values 1.01 | locus YBR279W, strain paf1, hits give low values 1.02 | locus YCL011C, strain gbp2, hits give low values 1.01 | locus YCL016C, strain dcc1, hits give low values 1.01 | locus YCL029C, strain bik1, hits give low values 0.954 | locus YCL061C, strain MRC1 (second series), hits give low values 0.985 | locus YCL061C, strain MRC1, hits give low values 1 | locus YCL069W, strain vba3, hits give low values 1.02 | locus YCR088W, strain abp1, hits give low values 1.01 | locus YDL005C, strain med2, hits give low values 1.01 | locus YDL035C, strain GPR1, hits give low values 1 | locus YDL040C, strain nat1, hits give low values 1.01 | locus YDL074C, strain BRE1, hits give low values 1 | locus YDL101C, strain DUN1, hits give low values 1.01 | locus YDL185W, strain tfp1, hits give low values 0.964 | locus YDL192W, strain arf1, hits give low values 0.97 | locus YDR001C, strain nth1, hits give low values 1.01 | locus YDR069C, strain doa4, hits give low values 1.01 | locus YDR101C, strain arx1, hits give low values 0.963 | locus YDR137W, strain rgp1, hits give low values 0.985 | locus YDR150W, strain NUM1, hits give low values 0.981 | locus YDR159W, strain sac3, hits give low values 1.01 | locus YDR162C, strain NBP2, hits give low values 1 | locus YDR195W, strain ref2 1.02 | locus YDR297W, strain sur2, hits give low values 1 | locus YDR318W, strain mcm21, hits give low values 0.97 | locus YDR334W, strain swr1, hits give low values 1.02 | locus YDR335W, strain msn5, hits give low values 1.01 | locus YDR363W, strain ESC2, hits give low values 0.994 | locus YDR388W, hits give low values 0.967 | locus YDR392W, strain spt3, hits give low values 0.95 | locus YDR502C, strain sam2, hits give low values 0.965 | locus YEL003W, strain gim4, hits give low values 1.01 | locus YEL037C, strain rad23, hits give low values 1.01 | locus YEL061C, strain CIN8 (second series), hits give low values 1.01 | locus YEL061C, strain CIN8, hits give low values 0.994 | locus YER002W, strain NOP16, hits give low values 0.979 | locus YER015W, strain faa2, hits give low values 1.02 | locus YER016W, strain bim1, hits give low values 1 | locus YER110C, hits give low values 0.985 | locus YER111C, strain swi4, hits give low values 1.02 | locus YER155C, strain BEM2 (second series), hits give low values 0.996 | locus YER155C, strain BEM2, hits give low values 0.975 | locus YER167W, strain BCK2, hits give low values 0.986 | locus YFR010W, strain ubp6, hits give low values 1.02 | locus YGL078C, strain dbp3, hits give low values 0.963 | locus YGL086W, strain mad1, hits give low values 0.964 | locus YGL167C, strain pmr1, hits give low values 1.01 | locus YGL173C, strain kem1, hits give low values 1.01 | locus YGL227W, strain vid30, hits give low values 1.01 | locus YGL240W, strain doc1, hits give low values 1.01 | locus YGL248W, strain PDE1, hits give low values 0.998 | locus YGL253W, strain hxk2, hits give low values 1.01 | locus YGR078C, strain PAC10, hits give low values 0.989 | locus YGR135W, strain pre9, hits give low values 1 | locus YGR252W, strain gcn5, hits give low values 0.967 | locus YHR013C, strain ard1, hits give low values 1.03 | locus YHR027C, strain rpn1, hits give low values 1.03 | locus YHR030C, strain SLT2, hits give low values 0.987 and 0.951 | locus YHR079C, strain IRE1 (second series), hits give low values 0.966 | locus YHR079C, strain IRE1, hits give low values 0.951 | locus YHR094C, strain hxt1, hits give low values 0.97 | locus YHR129C, strain ARP1, hits give low values 0.994 | locus YHR142W, strain chs7, hits give low values 1.03 | locus YHR200W, strain rpn10, hits give low values 0.971 | locus YIL066C, strain RNR3, hits give low values 0.992 | locus YIL073C, strain SPO22, hits give low values 1.03 | locus YIR030C, strain dcg1, hits give low values 0.966 | locus YJL092W, strain hpr5, hits give low values 1.01 | locus YJL095W, strain BCK1 (second series), hits give low values 1.01 | locus YJL095W, strain BCK1, hits give low values 0.993 and 0.94 | locus YJL115W, strain asf1, hits give low values 1.02 | locus YJL129C, strain trk1, hits give low values 1.01 | locus YJL134W, strain LCB3, hits give low values 0.993 | locus YJL154C, strain vps35, hits give low values 1.01 | locus YJL164C, strain tpk1, hits give low values 1 | locus YJL166W, strain qcr8, hits give low values 1.01 | locus YJL168C, strain set2, hits give low values 0.986 | locus YJL187C, strain SWE1 (second series), hits give low values 0.992 | locus YJL187C, strain SWE1, hits give low values 1.01 | locus YJR043C, strain POL32, hits give low values 1.01 | locus YJR066W, strain TOR1, hits give low values 0.926 | locus YJR075W, strain HOC1, hits give low values 0.982 | locus YKL009W, strain mrt4, hits give low values 0.977 | locus YKL160W, strain elf1, hits give low values 1 | locus YKR001C, strain vps1, hits give low values 0.932 | locus YKR026C, strain gcn3, hits give low values 1.01 | locus YKR091W, strain srl3, hits give low values 1.01 | locus YLL001W, strain dnm1, hits give low values 1 | locus YLL026W, hits give low values 0.993 | locus YLL041C, strain sdh2, hits give low values 1.01 | locus YLR027C, strain aat2, hits give low values 1 | locus YLR039C, strain RIC1, hits give low values 0.97 | locus YLR058C, strain SHM2, hits give low values 0.999 | locus YLR102C, strain apc9, hits give low values 0.977 | locus YLR221C, strain rsa3, hits give low values 0.999 | locus YLR258W, strain gsy2, hits give low values 1.01 | locus YLR262C, strain YPT6 (second series), hits give low values 0.99 | locus YLR262C, strain YPT6, hits give low values 0.945 | locus YLR268W, strain sec22, hits give low values 0.961 | locus YLR320W, strain mms22, hits give low values 1.01 | locus YLR330W, strain CHS5, hits give low values 0.992 | locus YLR342W, strain FKS1 (second series), hits give low values 1.01 | locus YLR342W, strain FKS1, hits give low values 1.01 | locus YLR357W, strain rsc2, hits give low values 1.06 | locus YLR370C, strain arc18, hits give low values 1.01 | locus YLR371W, strain rom2, hits give low values 0.975 | locus YLR384C, strain iki3, hits give low values 1.01 | locus YLR418C, strain cdc73, hits give low values 0.987 | locus YML016C, strain PPZ1, hits give low values 0.992 | locus YML032C, strain rad52, hits give low values 0.98 | locus YML120C, strain ndi1, hits give low values 1 | locus YML124C, strain tub3, hits give low values 0.95 | locus YMR058W, strain fet3, hits give low values 1.01 | locus YMR078C, strain ctf18, hits give low values 0.967 | locus YMR125W, strain sto1, hits give low values 1.03 | locus YMR129W, hits give low values 1.01 | locus YMR205C, strain PFK2, hits give low values 1.02 | locus YMR223W, strain ubp8, hits give low values 0.994 | locus YMR231W, strain pep5, hits give low values 1.02 | locus YMR263W, strain SAP30, hits give low values 0.999 | locus YMR307W, strain GAS1, hits give low values 1.04 | locus YNL067W, strain RPL9B, hits give low values 0.988 | locus YNL071W, strain lat1, hits give low values 1.01 | locus YNL128W, strain TEP1, hits give low values 1 | locus YNL175C, strain NOP13, hits give low values 1 | locus YNL183C, strain NPR1, hits give low values 0.931 | locus YNL197C, strain WHI3, hits give low values 0.971 | locus YNL209W, strain ssb2, hits give low values 1.01 | locus YNL224C, strain SQS1, hits give low values 0.981 | locus YNL233W, strain BNI4, hits give low values 0.977 | locus YNL248C, strain rpa49, hits give low values 1.04 | locus YNL250W, strain rad50, hits give low values 0.937 | locus YNL271C, strain bni1, hits give low values 0.942 | locus YNL298W, strain CLA4, hits give low values 0.969 | locus YNL307C, strain MCK1, hits give low values 0.945 | locus YNL322C, strain KRE1 (second series), hits give low values 1 | locus YNL322C, strain KRE1, hits give low values 0.983 and 0.987 | locus YNR049C, strain mso1, hits give low values 1.01 | locus YNR052C, strain pop2, hits give low values 0.985 | locus YOL006C, strain TOP1, hits give low values 1.05 | locus YOL012C, strain htz1 1.46 | locus YOL147C, strain pex11, hits give low values 0.961 | locus YOR001W, strain rrp6, hits give low values 1.01 | locus YOR061W, strain CKA2, hits give low values 0.998 | locus YOR069W, strain VPS5, hits give low values 0.985 | locus YOR070C, strain gyp1, hits give low values 1.01 | locus YOR080W, strain dia2, hits give low values 1.02 | locus YOR083W, strain WHI5 (second series), hits give low values 0.985 | locus YOR083W, strain WHI5, hits give low values 0.998 | locus YOR106W, strain vam3, hits give low values 1.01 | locus YOR136W, strain idh2, hits give low values 0.968 | locus YOR144C, strain elg1, hits give low values 0.965 | locus YOR184W, strain ser1, hits give low values 0.966 | locus YOR231W, strain MKK1, hits give low values 0.935 | locus YOR265W, strain rbl2, hits give low values 1.01 | locus YOR270C, strain vph1, hits give low values 1.07 | locus YOR290C, strain snf2, hits give low values 1 | locus YOR316C, strain cot1, hits give low values 0.977 | locus YPL051W, strain arl3, hits give low values 0.999 | locus YPL055C, strain LGE1, hits give low values 1 | locus YPL078C, strain atp4, hits give low values 1.01 | locus YPL106C, strain sse1, hits give low values 1.01 | locus YPL240C, strain hsp82, hits give low values 1.02 | locus YPL256C, strain CLN2, hits give low values 0.882 | locus YPR119W, strain clb2, hits give low values 0.976 | locus YPR163C, strain tif3, hits give low values 0.959 | locus YPR167C, strain met16, hits give low values 0.973 | strain wtn01, hits give low values 0.954
active: locus YIL125W, strain kgd1, hits give low values 0.92 | locus YKL068W, hits give low values 0.91 | locus YKL085W, strain MDH1 (second series), hits give low values 0.918 | locus YKL085W, strain MDH1, hits give low values 0.918 | locus YLR113W, strain HOG1, hits give low values 0.853 | locus YPR141C, strain kar3, hits give low values 0.871
